{
  "source": "PubChem BioAssay",
  "note": "The source made the active and inactive calls.",
  "data": [
    {"biological_target": "NADPH oxidase 4 (Homo sapiens) (UniProt Q9NPH5)", "sequence (Q9NPH5 whole entry, looked up)": "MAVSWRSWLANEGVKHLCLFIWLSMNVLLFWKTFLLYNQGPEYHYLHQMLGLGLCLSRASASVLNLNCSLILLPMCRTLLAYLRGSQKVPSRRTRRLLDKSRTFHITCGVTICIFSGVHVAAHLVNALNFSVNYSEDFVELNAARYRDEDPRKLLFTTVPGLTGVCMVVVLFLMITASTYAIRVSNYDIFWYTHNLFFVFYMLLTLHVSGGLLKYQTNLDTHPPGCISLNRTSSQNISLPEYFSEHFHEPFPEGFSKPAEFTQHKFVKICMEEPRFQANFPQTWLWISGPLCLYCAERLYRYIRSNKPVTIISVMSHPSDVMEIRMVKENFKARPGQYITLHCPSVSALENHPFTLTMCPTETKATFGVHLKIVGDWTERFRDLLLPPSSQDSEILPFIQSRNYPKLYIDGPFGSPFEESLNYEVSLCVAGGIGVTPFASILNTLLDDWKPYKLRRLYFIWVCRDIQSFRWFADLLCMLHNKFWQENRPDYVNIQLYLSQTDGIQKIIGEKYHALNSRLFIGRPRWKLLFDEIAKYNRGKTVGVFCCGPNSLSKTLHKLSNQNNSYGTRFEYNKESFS", "assay": "NOX4-dependent H2O2 signal modulators, primary screen, NOX inhibitor project, cell-based, HEK293-NOX4, tetracycline-induced, Amplex Red fluorescence (AID 1160)", "conditions": "45 min, higher = more signal, called active from +8 up or from −8 down", "values": [
      {"molecule": "O=C(NCCN1CCOCC1)[C@@H]1c2ccccc2C(=O)N(Cc2ccccc2Cl)[C@H]1c1ccc(CO)cc1", "z-score": "0.34 (inactive)"},
      {"molecule": "COC(=O)[C@@]1(Cc2ccc(F)cc2)[C@H]2c3cc(C(=O)N4CCCC4)n(Cc4ccc(C)c(F)c4F)c3C[C@H]2CN1C(=O)c1ccccc1", "z-score": "-7.95 (inactive)"},
      {"molecule": "CCCCC(CC)C(O)C1C=CC2C(=O)N(c3ccccc3)C(=O)C2N1Nc1ccccc1F", "note": "(stereo not drawn)", "z-score": "0.143 (inactive)"},
      {"molecule": "[N-]=[N+]=Nc1ccccc1C[C@]1(C(=O)O)COC(c2ccc(OCCCO)cc2)=N1", "z-score": "-0.992 (inactive)"},
      {"molecule": "CC(=O)NCCCC[C@@H]1NC(=O)[C@@H]2C[C@H](C(=O)NCCCCCN)[C@H](c3cccc(OCCO)c3)N2C1=O", "z-score": "1.06 (inactive)"},
      {"molecule": "COc1ccc(C#Cc2ccc3c(c2)[C@]2(C(=O)N3)[C@H](c3ccc(OCCO)cc3)N3[C@H](c4ccccc4)[C@H](c4ccccc4)OC(=O)[C@H]3[C@@H]2C(=O)NC[C@H](O)c2ccccc2)cc1", "z-score": "0.194 (inactive)"},
      {"molecule": "CC(C)NC(=O)[C@@]1(C)c2ccccc2C(=O)N(Cc2ccc(OC(F)(F)F)cc2)[C@H]1c1ccc(CO)cc1", "z-score": "-0.667 (inactive)"},
      {"molecule": "CCCC[C@@H](O)C1=C(COC)C[C@H]2C(=O)N(Cc3ccccc3)C(=O)[C@H]2[C@H]1CO", "z-score": "0.282 (inactive)"}
    ]},
    {"biological_target": "NADPH oxidase 5 (Homo sapiens) (UniProt Q96PH1)", "sequence (Q96PH1 whole entry, looked up)": "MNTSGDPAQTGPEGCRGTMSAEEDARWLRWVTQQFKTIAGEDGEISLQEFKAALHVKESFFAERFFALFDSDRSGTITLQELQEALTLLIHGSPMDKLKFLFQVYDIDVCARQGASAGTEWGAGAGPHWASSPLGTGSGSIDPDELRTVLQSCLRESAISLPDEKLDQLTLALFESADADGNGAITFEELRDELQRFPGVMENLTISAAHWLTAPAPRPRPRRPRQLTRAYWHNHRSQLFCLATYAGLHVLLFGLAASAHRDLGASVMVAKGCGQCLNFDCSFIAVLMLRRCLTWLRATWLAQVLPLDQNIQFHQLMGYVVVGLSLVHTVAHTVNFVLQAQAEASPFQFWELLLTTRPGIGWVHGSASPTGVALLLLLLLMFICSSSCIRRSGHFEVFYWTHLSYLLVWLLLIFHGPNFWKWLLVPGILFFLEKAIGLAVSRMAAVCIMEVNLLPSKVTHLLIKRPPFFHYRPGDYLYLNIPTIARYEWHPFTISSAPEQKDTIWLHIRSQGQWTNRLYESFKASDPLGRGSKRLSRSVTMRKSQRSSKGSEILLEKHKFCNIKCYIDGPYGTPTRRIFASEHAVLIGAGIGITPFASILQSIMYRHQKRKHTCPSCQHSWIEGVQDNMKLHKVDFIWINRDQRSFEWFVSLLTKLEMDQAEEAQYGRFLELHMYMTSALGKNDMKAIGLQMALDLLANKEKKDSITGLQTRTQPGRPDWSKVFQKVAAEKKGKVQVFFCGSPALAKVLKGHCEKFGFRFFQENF", "assay": "NOX5-dependent H2O2 signal modulators, primary screen, NOX inhibitor project, cell-based, HEK293-NOX5, Amplex Red fluorescence (AID 1161)", "conditions": "HEK293-NOX5, ionomycin, 45 min, higher = more signal", "values": [
      {"molecule": "CCOC(=O)C[C@H]1[C@H](OC(=O)Cc2ccc3c(c2)OCO3)[C@@H](NC(=O)c2ccc3ccccc3n2)c2cc(OCCCO)ccc2N1C(=O)c1ccccc1", "z-score": -2},
      {"molecule": "COc1ccc([Si](C)(C)[C@@H]2[C@@H](CC(=O)N(CCO)Cc3ccccc3)O[C@]3(C(=O)N(Cc4cccc(N5CCCCC5=O)c4)c4ccccc43)[C@H]2C)cc1", "z-score": 3.58},
      {"molecule": "C=C[C@@H](OC)[C@H](OC(=O)Nc1ccc(OC)cc1)c1ccc(O)c(F)c1", "z-score": 3.63},
      {"molecule": "CCCCCC1=C2CNC(C)(C(=O)OC)C=C2C(C)C1=O", "note": "(stereo not drawn)", "z-score": -3.07},
      {"molecule": "O=C1NC(=O)C2C1C=CC(C(O)c1ccco1)N2Nc1ccc(Cl)cc1Cl", "note": "(stereo not drawn)", "z-score": -4.22},
      {"molecule": "CCC#CCN(Cc1ccccc1Br)[C@H](/C=C/C1CC1)[C@@H](O)Cc1ccccc1", "z-score": -1.2},
      {"molecule": "COc1ccc([Si](C)(C)[C@@H]2[C@@H](CC(=O)N3Cc4ccccc4C[C@H]3CO)O[C@]3(C(=O)N(Cc4ccc(N5C(=O)c6cccc7cccc5c67)cc4)c4ccccc43)[C@H]2C)cc1", "z-score": 2.03},
      {"molecule": "[N-]=[N+]=Nc1ccccc1C[C@@]1(C(=O)NCCN2CCOCC2)N=C(c2ccc(OCCCO)cc2)O[C@@H]1c1ccccc1N=[N+]=[N-]", "z-score": -1.6},
      {"molecule": "CC1=C2[C@@H](CCc3ccccc3)OB(O)C[C@@H]2[C@@H]2C(=O)N(Cc3ccccc3)C(=O)[C@@H]2C1", "z-score": 0.587},
      {"molecule": "CC1CC/C=C\\[C@H]2OC34C=CCN(Cc5ccccc5)C(=O)[C@H]3N(C(CO)C(C)C)C(=O)[C@@H]4C2C(=O)O1", "note": "(stereo partly drawn)", "z-score": 2.21},
      {"molecule": "COc1cccc(C)c1NC(=O)O[C@H]1[C@H](OC(=O)Nc2ccc3c(c2)OCO3)[C@@H](OC(=O)Nc2ccc3c(c2)OCO3)[C@@H](OC)O[C@@H]1CO", "z-score": -1.67},
      {"molecule": "Cc1ccccc1C(O)C1C=CC2C(=O)NC(=O)C2N1Nc1ccccn1", "note": "(stereo not drawn)", "z-score": -1.27},
      {"molecule": "CCCCC(=C=CC[C@H](O)c1ccc(OCCO)cc1)CCO", "z-score": -2.06},
      {"molecule": "CC(c1ccccc1)C(O)C1C=CC2C(=O)N(C)C(=O)C2N1Nc1ccccc1", "note": "(stereo not drawn)", "z-score": -3.26},
      {"molecule": "C=CCC(OC(C)=O)[C@@H]1[C@@H](N(Cc2ccc(-c3cccc(C(F)(F)F)c3)o2)C(=O)Cc2ccc(OC)cc2)c2cc(OCCCO)ccc2N1C(=O)c1ccc(-c2ccccc2)cc1", "note": "(stereo partly drawn)", "z-score": -1.35},
      {"molecule": "Cc1ccc(S[C@]2(C(=O)NC(C)C)CC(=O)N(Cc3cc(C(F)(F)F)cc(C(F)(F)F)c3)[C@@H]2c2ccc(CO)cc2)cc1", "z-score": 0.128},
      {"molecule": "CCOC(=O)C[C@H]1[C@H](OC(=O)c2cc3ccccc3oc2=O)[C@@H](NC(=O)CC(C)C)c2cc(OCCCO)ccc2N1C(=O)c1ccc2ccccc2n1", "z-score": 0.7},
      {"molecule": "COc1ccc(CCNC(=O)[C@@]2(c3ccc([N+](=O)[O-])cc3)CC(=O)N(C3CCCCC3)[C@@H]2c2ccc(CO)cc2)cc1", "z-score": 0.0392},
      {"molecule": "C[C@@H]1NC(=O)[C@@H](Cc2ccccc2)NC(=O)[C@@]23C(=O)N[C@@H](Cc4ccccc4)C2[C@H](C)[C@@]2(C)O[C@H]2C3/C=C/C/C=C\\CNC1=O", "note": "(stereo partly drawn)", "z-score": 0.523},
      {"molecule": "CCC1=C2CN(Cc3ccccc3)[C@@H](C(=O)Cc3ccccc3)C2C=CCC1", "note": "(stereo partly drawn)", "z-score": -0.123},
      {"molecule": "N#Cc1ccc(NN2C(C(O)c3ccc(Br)cc3)C=CC3C(=O)N(c4ccccc4)C(=O)C32)cc1", "note": "(stereo not drawn)", "z-score": -3.45},
      {"molecule": "OCCCC1=CC(c2ccc(CN3CCCC3)cc2)N(Cc2cc3c(cc2Br)OCO3)CC1", "note": "(stereo not drawn)", "z-score": -1.2},
      {"molecule": "O=C(O)[C@@H]1C[C@@H]2C(=O)N3CCC[C@H]3C(=O)N2[C@@H]1c1ccc(O)cc1", "z-score": -5.18},
      {"molecule": "CC(C)[Si]1(C(C)C)OCc2cc(-c3ccc(-c4ccc(Cl)c(Cl)c4)o3)nc(-c3ccccc3)c21", "z-score": 0.701},
      {"molecule": "COc1ccc([Si](C)(C)[C@@H]2[C@@H](CCO)O[C@]3(C(=O)N(Cc4ccccc4)c4ccc(N5C(=O)c6cccc7cccc5c67)cc43)[C@H]2C)cc1", "z-score": 2.32},
      {"molecule": "C=C[C@H](C)[C@H](OC(=O)Nc1ccc(SC)cc1)c1ccc(OCCO)cc1", "z-score": -0.756},
      {"molecule": "CCOC(=O)C[C@H]1[C@H](OC(=O)c2cc3ccccc3oc2=O)[C@@H](NC(=O)c2ccc3ccccc3n2)c2cc(OCCCO)ccc2N1C(=O)Cc1ccc(OC)cc1", "z-score": 1.53},
      {"molecule": "O=C(NCCN1CCOCC1)[C@@H]1c2ccccc2C(=O)N(Cc2ccccc2Cl)[C@H]1c1ccc(CO)cc1", "z-score": -0.371},
      {"molecule": "COC(=O)[C@@]1(Cc2ccc(F)cc2)[C@H]2c3cc(C(=O)N4CCCC4)n(Cc4ccc(C)c(F)c4F)c3C[C@H]2CN1C(=O)c1ccccc1", "z-score": -7.01},
      {"molecule": "CCCCC(CC)C(O)C1C=CC2C(=O)N(c3ccccc3)C(=O)C2N1Nc1ccccc1F", "note": "(stereo not drawn)", "z-score": 1.01},
      {"molecule": "[N-]=[N+]=Nc1ccccc1C[C@]1(C(=O)O)COC(c2ccc(OCCCO)cc2)=N1", "z-score": -2.7},
      {"molecule": "CC(=O)NCCCC[C@@H]1NC(=O)[C@@H]2C[C@H](C(=O)NCCCCCN)[C@H](c3cccc(OCCO)c3)N2C1=O", "z-score": 1.74},
      {"molecule": "COc1ccc(C#Cc2ccc3c(c2)[C@]2(C(=O)N3)[C@H](c3ccc(OCCO)cc3)N3[C@H](c4ccccc4)[C@H](c4ccccc4)OC(=O)[C@H]3[C@@H]2C(=O)NC[C@H](O)c2ccccc2)cc1", "z-score": -0.0443},
      {"molecule": "CC(C)NC(=O)[C@@]1(C)c2ccccc2C(=O)N(Cc2ccc(OC(F)(F)F)cc2)[C@H]1c1ccc(CO)cc1", "z-score": 1.99},
      {"molecule": "CCCC[C@@H](O)C1=C(COC)C[C@H]2C(=O)N(Cc3ccccc3)C(=O)[C@H]2[C@H]1CO", "z-score": 0.373}
    ]}
  ]
}
